Assay results published in PubChem BioAssay AID1508601 (ICCB-Longwood Screening Facility, Harvard Medical School, 2020).
Where “and” joins values, the source holds several entries; their conditions need not be identical. Equal values may be shown once. About 85 (1%) of roughly 5,700 compounds were called active. The sample holds actives, similar compounds and a random draw of the others, so the mix is not that of the screen. Rule as the data show it: active = p53-positive nuclei above about 36% (passing the limit was not always enough); inactive = the rest. Some structures have more than one record in an assay (separate samples or runs), and their calls can disagree.

How the values were obtained:
[1] = p53 stabilisation in HPV-positive human cells, imaging, p53-positive nuclei imaging, 24 h, 48 h (AID 1508601); conditions: 24/48 h
[2] = target: Cellular tumor antigen p53 (Homo sapiens) (UniProt P04637); assay: as above; conditions: 24/48 h, stronger effect = higher value
[3] = measured here: cell number at 24 h, Library stock concentration: 10 mM
[4] = measured here: cell number at 48 h, Library stock concentration: 10 mM
[5] = Library stock concentration: 10 mM
[6] = measured here: p53 positive nuclei at 24 h, Library stock concentration: 10 mM
[7] = measured here: cell number at 24 h, concentration not given here
[8] = measured here: cell number at 48 h, concentration not given here
[9] = measured here: p53 positive nuclei at 24 h, concentration not given here

Sequence of Cellular tumor antigen p53 (Homo sapiens) (P04637 whole entry, looked up): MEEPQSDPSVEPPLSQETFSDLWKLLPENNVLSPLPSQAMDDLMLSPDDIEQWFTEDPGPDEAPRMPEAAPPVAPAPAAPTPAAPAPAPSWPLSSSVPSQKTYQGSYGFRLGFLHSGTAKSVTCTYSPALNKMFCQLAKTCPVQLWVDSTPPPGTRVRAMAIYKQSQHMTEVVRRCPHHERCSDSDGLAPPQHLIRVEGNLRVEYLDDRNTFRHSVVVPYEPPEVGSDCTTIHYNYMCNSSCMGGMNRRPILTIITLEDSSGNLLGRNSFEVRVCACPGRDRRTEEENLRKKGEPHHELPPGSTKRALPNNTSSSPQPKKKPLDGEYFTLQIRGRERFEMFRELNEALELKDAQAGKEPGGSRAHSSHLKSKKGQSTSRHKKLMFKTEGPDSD

With `CC1=C(O)C(=O)C=C2C1=CC=C1[C@@]2(C)CCC2(C)C3C[C@](C)(C(=O)O)CC[C@]3(C)CC[C@]12C` (some centres undefined) the nuclei count, normalised ([1]; measured here: cell number at 24 h, Library stock concentration: 80 uM) was 94.9%, the nuclei count, normalised ([1]; measured here: cell number at 24 h, Library stock concentration: 400 uM) was 109% and the nuclei count, normalised ([1]; measured here: cell number at 24 h, Library stock concentration: 2 mM) was 92%. For the same compound, the nuclei count, normalised [1, 3] was 46.3%, the nuclei count, normalised ([1]; measured here: cell number at 48 h, Library stock concentration: 80 uM) was 95.5% and the nuclei count, normalised ([1]; measured here: cell number at 48 h, Library stock concentration: 400 uM) was 109%. The nuclei count, normalised ([1]; measured here: cell number at 48 h, Library stock concentration: 2 mM) was 91.7%, the nuclei count, normalised [1, 4] was 28.8% and the p53-positive nuclei, normalised ([2]; Library stock concentration: 80 uM) was 0.0324% (inactive). For the same compound, the p53-positive nuclei, normalised ([2]; Library stock concentration: 400 uM) was 0.159% (inactive), the p53-positive nuclei, normalised ([2]; Library stock concentration: 2 mM) was 0.635% (inactive) and the p53-positive nuclei, normalised [2, 5] was 9.53% (inactive). The p53-positive nuclei, normalised ([2]; measured here: p53 positive nuclei at 24 h, Library stock concentration: 80 uM) was 0.113%, the p53-positive nuclei, normalised ([2]; measured here: p53 positive nuclei at 24 h, Library stock concentration: 400 uM) was 0.398% and the p53-positive nuclei, normalised ([2]; measured here: p53 positive nuclei at 24 h, Library stock concentration: 2 mM) was 0.116%. It also gave a p53-positive nuclei, normalised [2, 6] of 10.2%.

For `CC1=C(O)C(=O)C=C2C1=CC=C1[C@@]2(C)CC[C@@]2(C)[C@@H]3C[C@](C)(C(=O)O)CC[C@]3(C)CC[C@]12C`, the nuclei count, normalised [1, 7] was 88.7% and 27%, the nuclei count, normalised [1, 8] was 109% and 15.7% and the p53-positive nuclei, normalised ([2]; concentration not given here) was 0.0329% (inactive) and 96.6% (active). The p53-positive nuclei, normalised [2, 9] was 0.225% and 93.4%.

Compound `CC1=C(O)C(=O)C=C2C1=CC=C1[C@@]2(C)CC[C@@]2(C)C3C[C@](C)(C(=O)O)CC[C@]3(C)CC[C@]12C` (some centres undefined) has a nuclei count, normalised ([1]; measured here: cell number at 24 h, Library stock concentration: 46 uM) of 117%, a nuclei count, normalised ([1]; measured here: cell number at 24 h, Library stock concentration: 278 uM) of 114% and a nuclei count, normalised ([1]; measured here: cell number at 24 h, Library stock concentration: 1.67 mM) of 57.4%. The nuclei count, normalised [1, 3] was 47.5%, the nuclei count, normalised ([1]; measured here: cell number at 48 h, Library stock concentration: 46 uM) was 112% and the nuclei count, normalised ([1]; measured here: cell number at 48 h, Library stock concentration: 278 uM) was 104%. For the same compound, the nuclei count, normalised ([1]; measured here: cell number at 48 h, Library stock concentration: 1.67 mM) was 48.7%, the nuclei count, normalised [1, 4] was 31.9% and the p53-positive nuclei, normalised ([2]; Library stock concentration: 46 uM) was 0.197% (inactive). The p53-positive nuclei, normalised ([2]; Library stock concentration: 278 uM) was 0.188% (inactive), the p53-positive nuclei, normalised ([2]; Library stock concentration: 1.67 mM) was 8.51% (inactive) and the p53-positive nuclei, normalised [2, 5] was 26.6% (inactive). The p53-positive nuclei, normalised ([2]; measured here: p53 positive nuclei at 24 h, Library stock concentration: 46 uM) was -0.0305%, the p53-positive nuclei, normalised ([2]; measured here: p53 positive nuclei at 24 h, Library stock concentration: 278 uM) was -0.0276% and the p53-positive nuclei, normalised ([2]; measured here: p53 positive nuclei at 24 h, Library stock concentration: 1.67 mM) was 9.81%. The p53-positive nuclei, normalised [2, 6] was 29.3%.

For `CCCCCCCCCCCC[N+](C)(C)CCOc1ccccc1`, the nuclei count, normalised ([1]; measured here: cell number at 24 h, Library stock concentration: 3.33 mM) was 115%, the nuclei count, normalised ([1]; measured here: cell number at 48 h, Library stock concentration: 3.33 mM) was 110% and the p53-positive nuclei, normalised ([2]; Library stock concentration: 3.33 mM) was -0.174% (inactive). It also gave a p53-positive nuclei, normalised ([2]; measured here: p53 positive nuclei at 24 h, Library stock concentration: 3.33 mM) of -0.284%.

In the case of `CCCCC/C=C\C/C=C\C/C=C\C/C=C\CCCCOC(CO)CO`, the nuclei count, normalised [1, 7] is reported as 104%, the nuclei count, normalised [1, 8] is reported as 111% and the p53-positive nuclei, normalised ([2]; concentration not given here) is reported as 0.099% (inactive). For the same compound, the p53-positive nuclei, normalised [2, 9] was 0.34%.
